# From PubChem BioAssay (NCATS)
# Records with an inconclusive call do not appear. A call without a number means that no potency is given here. Activity calls are given as the source filed them. The call rests on the fitted dose curve; in most records, active means well fitted curve in the direction sought with a large enough effect; inconclusive means small, poorly fitted or top-dose-only effect, or another doubt; inactive means no such curve, though single readings can be large; an effect the other way counts as inactive or inconclusive. Peptide text beside a SMILES is read from it.
# How the values were obtained:
# Furin (Homo sapiens) = Furin (Homo sapiens) (UniProt P09958); test: Furin counterscreen qHTS for Zika virus inhibitors (AID 1347149);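 further: purified recombinant full-length human furin enzyme at 5 nM; fluorescence gain from furin cutting a BOC-RVRR-AMC peptide substrate over 15 min; top concentration of the series differs between compounds; nearly all actives have a fitted effect of over 70% in size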
# Sequence of Furin (Homo sapiens) (P09958 whole entry, looked up): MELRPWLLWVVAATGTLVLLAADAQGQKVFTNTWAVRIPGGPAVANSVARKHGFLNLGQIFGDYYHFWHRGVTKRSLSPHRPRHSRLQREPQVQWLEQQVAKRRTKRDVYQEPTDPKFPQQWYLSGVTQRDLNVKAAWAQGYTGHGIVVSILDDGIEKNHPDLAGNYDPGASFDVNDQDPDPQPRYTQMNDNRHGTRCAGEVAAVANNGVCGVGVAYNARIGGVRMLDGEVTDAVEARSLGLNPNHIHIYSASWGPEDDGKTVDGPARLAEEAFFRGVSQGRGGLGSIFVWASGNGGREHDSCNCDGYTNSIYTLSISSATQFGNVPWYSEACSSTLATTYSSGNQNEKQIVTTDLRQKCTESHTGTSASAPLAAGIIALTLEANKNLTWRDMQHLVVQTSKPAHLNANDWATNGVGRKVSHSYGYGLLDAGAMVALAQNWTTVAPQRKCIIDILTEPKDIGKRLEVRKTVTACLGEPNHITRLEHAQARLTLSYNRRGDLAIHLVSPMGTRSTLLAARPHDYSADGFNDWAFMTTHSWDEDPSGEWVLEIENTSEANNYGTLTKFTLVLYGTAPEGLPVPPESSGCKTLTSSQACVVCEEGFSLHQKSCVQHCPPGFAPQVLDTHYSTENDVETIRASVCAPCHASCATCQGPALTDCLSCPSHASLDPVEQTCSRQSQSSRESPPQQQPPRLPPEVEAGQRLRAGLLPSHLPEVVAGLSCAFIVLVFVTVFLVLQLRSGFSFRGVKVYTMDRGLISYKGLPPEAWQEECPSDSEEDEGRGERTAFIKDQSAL
# Outline: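 Fluorogenic cleavage of BOC-RVRR-AMC (2 microM final, Km ~15 µM) was monitored (ex 340, em 450 nm) at 37C after 15 min RT preincubation of 5 nM furin with compounds in HEPES pH 7.0 buffer with CaCl2 and Triton X-100. Percent inhibition was fitted to a 4-parameter Hill curve.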
# [1] = system: Zika virus NS2B-NS3 protease (linked construct); test: Confirmatory screen NINDS AMC qHTS for Zika virus inhibitors (AID 1347152); further: nearly all actives have a fitted effect of over 70% in size; further: potency means the concentration at half of the fitted maximal effect
# Outline: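 Linked NS2B-NS3 protease, 1 nM, in 10 mM Tris-HCl pH 8.0, 0.01% Tween 20; compounds preincubated 15 min at room temperature. Nle-KRR-AMC 10 microM (Km 18.3 µM); 15-min fluorescence change (340/450 nm) fitted to 4-parameter Hill.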
# [2] = system: Zika virus NS2B-NS3 protease (unlinked complex); test: Confirmatory screen GU AMC qHTS for Zika virus inhibitors (AID 1347153); conditions: Recombinant NS2B-NS3 protease, AMC substrate fluorescence;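 further: enzyme at 25 nM with substrate at 10 µM below its Km of 18.3 µM; potency means the concentration at half of the fitted maximal effect; nearly all actives have a fitted effect of over 70% in size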
# Outline: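 Unlinked NS2B-NS3 complex (25 nM) in 10 mM Tris-HCl pH 8.0, 0.01% Tween 20 preincubated 15 min with compound, then 10 microM Bz-Nle-KRR-AMC (Km 18.3 µM). Fluorescence change over 15 min, normalized, Hill-fitted.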
# [3] = Confirmatory screen GU Rhodamine qHTS for Zika virus inhibitors qHTS (AID 1347157); conditions: purified enzyme assay, Rhodamine110 substrate fluorescence, 15 min; further: potency means the concentration at half of the fitted maximal effect; nearly all actives have a fitted effect of over 70% in size
# Outline: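 In dose–response format, inhibition of unlinked protease (25 nM) was measured with 1.5 microM bis-peptide Rhodamine110 substrate. Aprotinin served as the intraplate control.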
# [4] = ZIKV-mCherry secondary qHTS for Zika virus inhibitors (AID 1347158); further: top concentration of the series differs between compounds
# Outline: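 Vero cells, 5,000/well, plated overnight at 37 °C, then compound added and infected with recombinant ZIKV-mCherry at MOI 1 for 48-72 h. PFA-fixed, Hoechst nuclear stain, high-content imaging; cells with mCherry intensity above 450 RFU scored infected, reported as percent infection.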
# [5] = system: Zika virus NS2B-NS3 protease; test: Primary screen GU AMC qHTS for Zika virus inhibitors (AID 1347154); further: nearly all actives have a fitted effect of over 70% in size
# Outline: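 Fluorogenic AMC-substrate cleavage by noncovalent NS2B-NS3 protease complex (25 nM, pH 8.0 Tris buffer with Tween 20) followed for 15 minutes at room temperature (~20% conversion). Percent inhibition from ex340/em450 signal change, fitted by 4-parameter Hill equation.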
# [6] = system: Zika virus NS2B-NS3 protease (unlinked); test: Optimization of GU AMC qHTS for Zika virus inhibitors: Unlinked NS2B-NS3 protease assay (AID 1347151); conditions: recombinant ZIKV NS2B-NS3 protease, fluorogenic AMC substrate; further: potency means the concentration at half of the fitted maximal effect; nearly all actives have a fitted effect of over 80% in size
# Outline: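 Noncovalent NS2B hydrophilic domain–NS3 protease complex (25 nM final) in 10 mM Tris-HCl pH 8.0, 0.01% Tween 20; AMC substrate, room temperature 15 min (~20% conversion); fluorescence change normalized, 4-parameter Hill fit.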
# [7] = qHTS of pediatric cancer cell lines to identify multiple opportunities for drug repurposing: Primary screen for Rh30 cells (AID 1347107); further: series mostly up to about 46 µM; nearly all actives have a fitted effect of over 75% in size
# Outline: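 Cells (500-1,000/well) rested 5 h, then received compounds for 48 h; metabolically active cells were measured by CellTiter-Glo luminescence. Final concentrations spanned up to 46 µM (MIPE, 11-point) or 0.59 nM-46 µM (NPC, 8-point) in primary screens, 11-point in follow-ups.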
# [8] = qHTS of pediatric cancer cell lines to identify multiple opportunities for drug repurposing: Primary screen for Rh41 cells (AID 1347108)
# Outline: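 Cells plated at 500-1,000/well in growth medium, compounds added after 5 h. MIPE tested at 11 points (from 0.78 nM), NPC at 8 points (from 0.59 nM). CellTiter-Glo luminescence after 48 h; concentration-response curves from primary screen.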
# [9] = target: N-terminal Xaa-Pro-Lys N-methyltransferase 1 (Homo sapiens) (UniProt Q9BV86); test: qHTS Assay for Inhibitors of N-terminal methyltransferase 1 (NTMT1): LOPAC validation of the NTMT1 SAHH-coupled ThioGlo3 Assay (AID 1347143); conditions: recombinant NTMT1, SAHH-coupled ThioGlo3 fluorescence
# Sequence of N-terminal Xaa-Pro-Lys N-methyltransferase 1 (Homo sapiens) (Q9BV86 whole entry, looked up): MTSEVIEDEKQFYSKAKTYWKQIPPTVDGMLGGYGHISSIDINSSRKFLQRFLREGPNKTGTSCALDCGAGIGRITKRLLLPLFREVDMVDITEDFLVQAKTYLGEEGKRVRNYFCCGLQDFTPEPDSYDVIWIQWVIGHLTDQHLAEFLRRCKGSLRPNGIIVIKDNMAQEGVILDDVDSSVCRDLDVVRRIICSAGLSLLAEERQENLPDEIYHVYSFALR
# Outline: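 Inhibition of NTMT1 methylation of peptide SPKRIA is followed by converting SAH with SAHH and labelling the released thiol with ThioGlo3. Plates are read at 340/450nm before and 30 min after reagent addition, both at room temperature.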
structure (smiles),measurement,setting,value
CC(C)C(=O)c1cn(CC(=O)COc2ccc(Oc3ccccc3)cc2)c2ccc(C(=O)O)cc12,Potency,Furin (Homo sapiens),inactive
same,Potency,[1],44.1 µM (active)
same,Potency,[2],44.1 µM (active)
same,Potency,[3],8.79 µM (active)
same,outcome,[4],inactive
CCOc1ccc(-c2ccc(Cn3c(CC(C)(C)C(=O)O)c(SC(C)(C)C)c4cc(OCc5ccc(C)cn5)ccc43)cc2)cn1,Potency,[1],7.84 µM (active)
same,Potency,[3],1.75 µM (active)
CCOC(=O)C1=CC2(CC)CCCN3CCc4c(n1c1ccccc41)C32 (centres undefined),outcome,[5],inactive
O=C(O)CC/C=C\CC[C@H]1[C@@H](N2CCCCC2)[C@@H](O)C[C@@H]1OCc1ccc(-c2ccccc2)cc1,outcome,[5],inactive
CC(C)N=c1cc2n(-c3ccc(Cl)cc3)c3ccccc3nc-2cc1Nc1ccc(Cl)cc1,Potency,Furin (Homo sapiens),inactive
same,Potency,[6],0.607 µM (active)
same,outcome,[5],inactive
same,outcome,[4],inactive
CC(NC(=O)Cc1cc(F)cc(F)c1)C(=O)NC(C(=O)OC(C)(C)C)c1ccccc1 (centres undefined),outcome,[5],inactive
CC(=O)c1c(C)cc(O)cc1O[C@@H]1O[C@H](CO)[C@@H](O)[C@H](O)[C@H]1O,Potency,[3],30.6 µM (active)
CN1Cc2c(N)cccc2C(c2ccccc2)C1 (centres undefined),outcome,[7],inactive
same,outcome,[8],inactive
same,Potency,[9],35.5 µM (active)
CC1=C(/C=C/C(C)=C/C=C/C(C)=C/CO)C(C)(C)CCC1,outcome,[5],inactive
CC(=O)N[C@@H](CC(=O)O)C(=O)N[C@@H](CCC(=O)O)C(=O)O (Ac-Asp-Glu-OH),outcome,[5],inactive
CC1(C)CCC(C)(C)c2cc3c(cc21)Sc1ccccc1N=C3c1ccc(C(=O)O)cc1,Potency,[1],7.84 µM (active)
same,Potency,[3],1.56 µM (active)
CNc1cc(OC)c(C(=O)N[C@H]2CCN(Cc3ccccc3)[C@H]2C)cc1Cl,outcome,[5],inactive
CC(C)C1=CCC(C)(O)C(OC2OC(CO)C(O)C(O)C2O)C1 (centres undefined),Potency,Furin (Homo sapiens),inactive
same,Potency,[3],27.3 µM (active)
same,outcome,[4],inactive
NCc1ccc(OCCCc2sc(-c3ccc4c(c3)/C(=N/Nc3nc5ccccc5s3)CCC4)nc2C(=O)O)cc1,Potency,[3],13.9 µM (active)
OC[C@H]1O[C@@H](Oc2ccc(O)c3cccc(O)c23)[C@H](O)[C@@H](O)[C@@H]1O,Potency,[3],4.85 µM (active)
C=C1CC[C@@H]2[C@](C)(CO[C@@H]3O[C@H](CO)[C@@H](O)[C@H](O)[C@H]3O)CCC[C@@]2(C)[C@@H]1CCC1=CCOC1=O,Potency,Furin (Homo sapiens),inactive
CC(=O)O[C@@H]1C[C@]2(C)[C@@]3(CCC4[C@@]5(C)CC[C@H](O[C@@H]6O[C@H](C(=O)O)[C@@H](O)[C@H](O[C@@H]7O[C@H](CO)[C@H](O)[C@H](O)[C@H]7O[C@@H]7O[C@@H](C)[C@H](O)[C@@H](O)[C@H]7O[C@@H]7OC[C@](O)(CO)[C@H]7O)[C@H]6O[C@@H]6O[C@H](CO)[C@H](O)[C@H](O)[C@H]6O)C(C)(C)C5CC[C@]42C)O[C@@H](O)[C@]12C3CC(C)(C)[C@@H](OC(=O)/C=C/c1ccc(O)c(O)c1)[C@@H]2OC(=O)/C=C/c1ccccc1 (some centres undefined),Potency,[1],10.5 µM (active)
same,Potency,[2],7.42 µM (active)
same,Potency,[3],3.32 µM (active)
Cc1nn(C)c(COc2ccc(N3CCN(S(=O)(=O)N(C)C)CC3)cc2)c1-c1cccc2c(CCCOc3cccc4ccccc34)c(C(=O)O)n(CCN3CCOCC3)c12,Potency,[3],1.75 µM (active)
CC(C)(O)C1CC=C(C(=O)OCC2OC(Oc3c(O)cc(C(=O)O)cc3O)C(O)C(O)C2O)CC1 (centres undefined),Potency,[1],inactive
